Results as given in PubChem BioAssay AID1345085 (National Center for Advancing Translational Sciences (NCATS), 2018).
Records with an inconclusive call do not appear. Values without a mark were called inactive. The source made the active and inactive calls. The call rests on the fitted dose curve; in most records, active means well fitted cell-killing curve with a large enough effect; inconclusive means small, poorly fitted or top-dose-only effect, or effect the other way; inactive means no such curve, though single readings can be large or run the other way.

The molecules below were run on Jar (assay: Confirmatory qHTS for gynecologic anti-cancer compounds from libraries of approved drugs and bioactive compounds). Settings: gynecologic cancer cell panel viability, ATPlite luminescence, 48 h; series mostly up to 57.6 µM; activity change, negative = viability loss: at the top concentration.
How it was run: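 Cells (1,000/well) were plated, left 16 h at 37 C/5% CO2, then given compound at 11 concentrations (1:3) from 57.5 uM to 0.977 nM for 48 h. ATPlite luminescence after 15 min at room temperature gave IC50 values.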
Further: nearly all actives have a fitted effect of over 55% in size.
On the % scale 0 is the no-effect control and ±100 the full control effect; potency means the concentration at half of the fitted maximal effect.

SMILES	Potency	activity change, negative = viability loss
C=C(C)[C@H]1Cc2c(ccc3c2O[C@@H]2COc4cc(OC)c(OC)cc4[C@@H]2C3=O)O1	0.0343 µM (active)	
O=C(O)Cc1ccccc1		11.9%
C[C@]12CC[C@H]3[C@@H](CCC4=CC(=O)CC[C@@H]43)[C@@H]1CC[C@@H]2OC(=O)CCc1ccccc1		-13.7%
CCC(=O)O[C@H]1CC[C@H]2[C@@H]3CCC4=CC(=O)CC[C@]4(C)[C@H]3CC[C@]12C		-25.3%
C[C@H]1CCC/C=C/C2C[C@H](O)C[C@H]2[C@H](O)/C=C/C(=O)O1 (some centres not stated)	0.432 µM (active)	
CCNC(=O)C[C@@H]1N=C(c2ccc(Cl)cc2)c2cc(OC)ccc2-n2c(C)nnc21		-8.57%
Cc1sc2c(c1C)C(c1ccc(Cl)cc1)=NC(CC(=O)OC(C)(C)C)c1nnc(C)n1-2 (configuration not stated)	5.44 µM (active)	
